GDH-TPI inh = GDH-TPI coupling enzyme inhibitors, primary screen, artefact control for M. tuberculosis FBA inhibitor project, biochemical, absorbance, full deck; 360,000 compounds, 1.2% hits; inhibition, % at 4.8 µM; GDH-TPI coupled enzyme counterscreen, NADH absorbance; in the data active means inhibition above about 30%;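 further: 0% = DMSO wells and 100% = wells lacking the enzyme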
Mtb UGM inh = M. tuberculosis UGM enzyme inhibitors, primary screen, biochemical, fluorescence polarization, single point. inhibition, % at 10 µM. AID 504406, 2011. UDP-galactopyranose mutase (Mycobacterium tuberculosis (strain ATCC 25618 / H37Rv)), …. 320,000 compounds, 0.06% hits. purified UGM, fluorescence polarization probe displacement; in the data active means inhibition above about 10%, passing the limit was not always enough; inconclusive means no clear call, values can overlap the other calls
SSB-PriA inh = inhibitors of Klebsiella pneumoniae PriA binding to SSB C-terminal tail, primary screen, biochemical, AlphaScreen; AlphaScreen SSBct-PriA binding, biotinylated peptide; inhibition, % at 33 µM; 430,000 compounds, 0.6% hits; in the data active means inhibition mostly above about 37%, no sharp cut-off; inactive means mostly below about 20%;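 further: plate controls were negative control peptide for no effect and reference peptide for full effect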
Mtb FBA inh = Mtb FBA enzyme inhibitors, primary screen, biochemical, fluorescence, strain H37Rv. inhibition, % at 1 µM. Fructose-bisphosphate aldolase (Mycobacterium tuberculosis (strain ATCC 25618 / H37Rv)), …. purified M. tuberculosis FBA, fluorescence read-out. 360,000 compounds, 2.3% hits; in the data active means inhibition above about 27%;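 further: 0% = vehicle and 100% = reference inhibitor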
Target sequence (P9WQA3 whole entry, looked up): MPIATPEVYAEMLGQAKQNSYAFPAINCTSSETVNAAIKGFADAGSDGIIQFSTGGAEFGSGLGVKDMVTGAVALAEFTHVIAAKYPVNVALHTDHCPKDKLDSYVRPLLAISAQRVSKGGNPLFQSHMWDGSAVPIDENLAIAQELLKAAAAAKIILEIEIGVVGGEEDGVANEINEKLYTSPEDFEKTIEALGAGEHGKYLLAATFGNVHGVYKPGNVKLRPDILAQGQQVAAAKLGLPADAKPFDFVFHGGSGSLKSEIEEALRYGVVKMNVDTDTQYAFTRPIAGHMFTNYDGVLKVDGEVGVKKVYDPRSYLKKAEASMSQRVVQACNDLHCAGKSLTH
Mtb bLac sens = beta-lactam sensitization of Mtb H37Rv, H37Rv; M. tuberculosis H37Rv growth with meropenem, percent inhibition; inhibition, % at 25 µM; 330,000 compounds, 0.27% hits; call rule not given here;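 further: growth measured after seven days incubation then overnight dye step; 0% = bacteria only wells and 100% = bacteria with antibiotic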
Rv3671c protease = Rv3671c serine protease inhibitors, primary screen, biochemical, fluorescence polarization, M. tuberculosis H37Rv; AID 2606, 2010; P9WHR9; 320,000 compounds, 0.048% hits; inhibition, % at 5.96 µM; in the data active means inhibition above about 38%;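 further: extracellular domain of Rv3671c used as enzyme; 0% = enzyme with DMSO and 100% = no enzyme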
Numbers without * were called inactive; i = inactive; ? = inconclusive; nt = no result shown; + = active, no number. Sampled rows, rich in hits. Any-hit rate of the full collection: about 3.2%.

SMILES	GDH-TPI inh	Mtb UGM inh	SSB-PriA inh	Mtb FBA inh	Mtb bLac sens	Rv3671c protease
COc1cccc(CSc2nnc3n(C)c(=O)c4ccc(C(=O)NC5CCCC5)cc4n23)c1	nt	nt	-7	nt	nt	nt
CCn1cc(Br)c(C(=O)Nc2ccccc2C(=O)OC)n1	9	3	-11	4	11	1
O=C(CCCn1nc(-c2cccs2)ccc1=O)Nc1ccc(-c2cn3c(n2)SCC3)cc1	nt	nt	9	nt	nt	nt
O=c1c2ccccc2nc2n1CCC2	10	3	-8	-2	-5	7
COc1cccc(C(N)=NOC(=O)Cc2ccccc2[N+](=O)[O-])c1	nt	nt	4	nt	nt	nt
CCOC(=O)c1sc(NC(=O)CCS(=O)(=O)c2ccc(Cl)cc2)cc1C	nt	nt	-11	nt	nt	nt
CC(=O)N1CCC(CN2CCCC2)CC1	nt	nt	38*	nt	nt	nt
O=C(NN1C(=O)/C(=C/c2cccs2)SC1=S)c1ccncc1	34*	0	-5	-7	-6	4
COc1ccc(N2CCN(c3oc(-c4ccc(OC)c(OC)c4)nc3C#N)CC2)cc1	-9	0	-7	-1	-11	-3
O=c1ccn(-c2cccc(F)c2)nc1-c1nc(-c2ccccc2OCc2ccccc2)no1	nt	nt	17	nt	nt	nt
CCOC(=O)c1sc2nc(N3CCOCC3)c3c(c2c1N)CCC3	30	-2	-3	125*	1	-9
Cc1ccc(-c2cccc(C(=O)NCc3ccccc3)n2)c2ccccc12	4	1	-5	4	-6	-11
N#Cc1ccc(C=NN2CCCCCC2)cc1	41*	nt	3	1	nt	nt
Cc1ccc(S(=O)(=O)/C(C#N)=C/N2CCN(Cc3ccccc3)CC2)cc1C	nt	nt	6	nt	nt	nt
CN(C)c1ccc(C(=O)OCC(=O)c2ccc[nH]2)cc1	31*	5	1	1	3	-3
O=C(c1cccnc1)N1CCC(CNS(=O)(=O)c2ccccc2OC(F)(F)F)CC1	nt	nt	-11	nt	nt	nt
COc1ccccc1C(=O)NCCn1cc(SCC(=O)Nc2ccc(F)cc2F)c2ccccc21	nt	nt	8	nt	nt	nt
COc1ccc(OC)c(N2CC(O)=C(c3nc4ccccc4s3)C2=N)c1	36*	-1	-5	-2	50	-6
O=C(CN1C(=O)c2ccccc2C1=O)Nc1nnc(-c2ccccc2Cl)o1	nt	nt	2	nt	nt	nt
COc1ccc(/C=C/C(=O)Nc2ccc(C(N)=O)cc2)cc1OC	53*	4	-8	6	-3	-5
Cc1cc(NC(=O)CCC(=O)N(CC(=O)NCC2CCCO2)c2cccc(C)c2C)no1 (stereo not given)	-5	1	-2	-5	1	3
COC(=O)c1cccc2nc3c(C(C)O)cccc3nc12 (stereo not given)	12	1	42*	5	-6	7
Cc1cc([N+](=O)[O-])cc([N+](=O)[O-])c1NCC(C)C	15	-1	44*	-2	0	7
CC(=O)n1cc(/C=N/NC(=O)c2ccc([N+](=O)[O-])cc2)c2ccccc21	32*	1	nt	-2	6	2
O=C(Nc1ccccc1)Nc1ccc(N2CCCC2=O)cc1	nt	nt	-12	nt	nt	nt
SMILES	GDH-TPI inh	Mtb UGM inh	SSB-PriA inh	Mtb FBA inh	Mtb bLac sens	Rv3671c protease
N=c1nc(-c2ccccc2)ccn1O	39*	4	-8	-15	1	-2
Cc1ccc(/C=C(\C#N)C(=O)NC(C)c2ccccc2)o1 (stereo not given)	33*	0	5	1	-2	-2
O=C(Nc1nc(-c2ccccn2)cs1)c1ccc(N2CCOCC2)nc1	nt	nt	95*	nt	nt	nt
CCOC(=O)c1ccccc1NC(=O)CSc1ccc2nc(-c3ccccc3)cn2n1	nt	nt	-17	nt	nt	nt
COc1ccc(/C=C2\SC(=O)N(CCNC(=O)C3CC(=O)N(c4ccccc4)C3)C2=O)cc1 (stereo not given)	25	-2	-4	-2	2	5
Cc1cc(Br)cc(C)c1NC(=O)CSc1cccc2cccnc12	nt	nt	59*	nt	nt	nt
O=C(Nc1ccc(-c2cnc3n2CCC3)cc1)c1ccccc1Cl	nt	nt	2	nt	nt	nt
C/C(C=NNC(=O)c1nnn(-c2nonc2N)c1CN1CCCCC1)=C\c1ccccc1	nt	nt	1	nt	nt	nt
O=C(NCc1cccnc1)c1cnc2sccn2c1=O	41*	-6	-6	21	-3	0
Cc1cccc(CC2S/C(=C(/C#N)C(N)=O)N(c3ccc(Br)cc3)C2=O)c1 (stereo not given)	nt	nt	-14	nt	nt	nt
COc1cc(C=NNC(=O)c2cc(-c3ccccc3C)nc3ccccc23)cc(OC)c1O	nt	nt	-2	nt	nt	nt
Cc1cccc(N2CCN(C(=O)C3COc4ccccc4O3)CC2)c1C (stereo not given)	0	3	-7	-2	6	1
O=C(CSc1ncccc1C(=O)O)Nc1ccc(F)cc1F	nt	nt	7	nt	nt	nt
O=C(O)Cc1ccc2oc(-c3ccccn3)nc2c1	5	-1	-7	2	1	-2
Cc1cc(OCC(=O)NCc2ccc(S(N)(=O)=O)cc2)c2c3c(c(=O)oc2c1)CCC3	24	3	-5	40*	7	0
CC(=O)c1cccc(-c2ccnc3c2CC(C(=O)NCCc2ccccc2)O3)c1 (stereo not given)	2	nt	nt	-3	nt	nt
Oc1ccccc1-c1ccn[nH]1	0	3	9	0	0	-1
O=C(O)c1ccc(C=NN2CCCCCC2)cc1	36*	nt	-2	4	nt	nt
CC(c1nccs1)N(C)c1nc2nonc2nc1N(C)C (stereo not given)	25	0	-2	2	-3	1
COC(CN(C(=O)CCl)C(C(=O)NC1CCCC(C)C1C)c1ccc(C)cc1)OC (stereo not given)	+	0	6	1	-10	-8
COc1cc2oc(=O)ccc2cc1-c1c(OC)ccc2ccc(=O)oc12	35*	nt	-3	4	-2	-2
COc1ccc(/C=C/C(=O)N(c2ccccn2)C2CCCCC2)cc1OC	83*	0	4	6	2	-6
Cc1ccc(NCC(=O)N/N=C/c2cccn2C)cc1	35*	-1	i	0	-8	-1
COc1ccc(NC(=S)Nc2ncccc2C)c(OC)c1	12	3	46*	0	-6	10
O=C(NN=Cc1cnc2ccccc2n1)c1cccc(F)c1	nt	nt	0	nt	nt	nt
COC(=O)c1ccccc1NC(=S)NC(NC(=O)c1ccco1)C(Cl)(Cl)Cl (stereo not given)	15	2	0	6	6	-18
COc1ccc(OC)c(Nc2nc(-c3sc(C)nc3C)cs2)c1	6	-2	47*	0	96	-5
O=C(NN=Cc1ccc([N+](=O)[O-])cc1)c1ccncc1	40*	nt	-6	0	nt	nt

Screening data deposited in PubChem BioAssay by several laboratories.
